# Assay results: paper PMC5540273 (PLoS ONE, 2017)
# Several values for one entry are separate records, joined by “and”; a condition that tells them apart may be missing. Equal values may be shown once. Read-outs that look alike come from different tables or passages of the source.
# How the values were obtained:
# MAP3K3 = details: concentration: 1 μM, replicates: in singlicate, n = 1
# MAP3K4 = details: concentration: 1 μM, replicates: in singlicate, n = 1
# MAP4K2 = details: concentration: 1 μM, replicates: in singlicate, n = 1
# MAP4K3 = details: concentration: 1 μM, replicates: in singlicate, n = 1
# MAP4K4 = details: concentration: 1 μM, replicates: in singlicate; n = 1
# MAP4K5 = details: concentration: 1 μM, replicates: in singlicate; n = 1
# MAPKAPK2 = details: concentration: 1 μM, replicates: in singlicate, n = 1
# MAPKAPK5 = details: concentration: 1 μM, replicates: in singlicate, n = 1
# MARK1 = details: concentration: 1 μM, replicates: in singlicate; n = 1
# MARK2 = details: concentration: 1 μM, replicates: in singlicate, n = 1
# MARK3 = details: concentration: 1 μM, replicates: in singlicate; n = 1
# MARK4 = details: concentration: 1 μM, replicates: in singlicate, n = 1
# MAST1 = details: concentration: 1 μM, replicates: in singlicate, n = 1
# MEK1 = system: T1, MEK1; details: concentration: 1 μM, replicates: in singlicate, n = 1
# T1 construct: gene MAP2K1
# MEK2 = system: T2, MEK2; details: concentration: 1 μM, replicates: in singlicate, n = 1
# T2 construct: gene MAP2K2
# MEK3 = system: T3, MEK3; details: concentration: 1 μM, replicates: in singlicate, n = 1
# T3 construct: gene MAP2K3
# MEK4 = system: T4, MEK4; details: concentration: 1 μM, replicates: in singlicate, n = 1
# T4 construct: gene MAP2K4
# MEK5 = system: T5, MEK5; details: concentration: 1 μM, replicates: in singlicate, n = 1
# T5 construct: gene MAP2K5
# MEK6 = system: T6, MEK6; details: concentration: 1 μM, replicates: in singlicate; n = 1
# T6 construct: gene MAP2K6
# MELK = details: concentration: 1 μM, replicates: in singlicate, n = 1
# 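Note: KINOMEscan kinase panel screen.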
compound,measurement,setting,value
FC(F)(F)c1cc(Nc2nccc(-c3c(-c4ccc(Cl)cc4)nn4ncccc34)n2)ccc1Cl [GW829351],%Inh,MAP3K3,0%
same,%Inh,MAP3K4,0%
same,%Inh,MAP4K2,0%
same,%Inh,MAP4K3,0%
same,%Inh,MAP4K4,0%
same,%Inh,MAP4K5,0%
same,%Inh,MAPKAPK2,0%
same,%Inh,MAPKAPK5,0%
same,%Inh,MARK1,0%
same,%Inh,MARK2,0%
same,%Inh,MARK3,0%
same,%Inh,MARK4,17%
same,%Inh,MAST1,20%
same,%Inh,MEK1,6%
same,%Inh,MEK2,21%
same,%Inh,MEK3,0%
same,%Inh,MEK4,0%
same,%Inh,MEK5,1%
same,%Inh,MEK6,0%
same,%Inh,MELK,0%
COc1ccc(-c2oc3ncnc(N)c3c2-c2ccc(OC)cc2)cc1 [SB-589132],%Inh,MAP3K3,0%
same,%Inh,MAP3K4,0%
same,%Inh,MAP4K2,0%
same,%Inh,MAP4K3,0%
same,%Inh,MAP4K4,0%
same,%Inh,MAP4K5,0%
same,%Inh,MAPKAPK2,19%
same,%Inh,MAPKAPK5,0%
same,%Inh,MARK1,0%
same,%Inh,MARK2,0%
same,%Inh,MARK3,2%
same,%Inh,MARK4,0%
same,%Inh,MAST1,53%
same,%Inh,MEK1,0%
same,%Inh,MEK2,0%
same,%Inh,MEK3,0%
same,%Inh,MEK4,0%
same,%Inh,MEK5,88%
same,%Inh,MEK6,0%
same,%Inh,MELK,8%
Cc1ccc(C)c(NC(=O)NCCNc2ccnc(Nc3ccc(F)cc3)n2)c1 [GSK1379878],%Inh,MAP3K3,0%
same,%Inh,MAP3K4,0%
same,%Inh,MAP4K2,0%
same,%Inh,MAP4K3,0%
same,%Inh,MAP4K4,0%
same,%Inh,MAP4K5,0%
same,%Inh,MAPKAPK2,0%
same,%Inh,MAPKAPK5,0%
same,%Inh,MARK1,0%
same,%Inh,MARK2,0%
same,%Inh,MARK3,0%
same,%Inh,MARK4,9%
same,%Inh,MAST1,0%
same,%Inh,MEK1,0%
same,%Inh,MEK2,0%
same,%Inh,MEK3,11%
same,%Inh,MEK4,0%
same,%Inh,MEK5,43%
same,%Inh,MEK6,0%
same,%Inh,MELK,4%
COc1ccc(-c2nc3n(c2-c2ccncc2)CCC3)cc1 [SKF-104493],%Inh,MAP3K3; 1 µM,6% and 0%
same,%Inh,MAP3K4; 1 µM,28% and 3%
same,%Inh,MAP4K2; 1 µM,7% and 0%
same,%Inh,MAP4K3; 1 µM,0% and 8%
same,%Inh,MAP4K4,0%
same,%Inh,MAP4K5,0%
same,%Inh,MAPKAPK2; 1 µM,12% and 9%
same,%Inh,MAPKAPK5; 1 µM,13% and 10%
same,%Inh,MARK1,0%
same,%Inh,MARK2; 1 µM,0% and 11%
same,%Inh,MARK3,0%
same,%Inh,MARK4; 1 µM,17% and 0%
same,%Inh,MAST1; 1 µM,49% and 11%
same,%Inh,MEK1; 1 µM,0% and 12%
same,%Inh,MEK2; 1 µM,29% and 5%
same,%Inh,MEK3; 1 µM,1% and 0%
same,%Inh,MEK4; 1 µM,67% and 12%
same,%Inh,MEK5; 1 µM,24% and 0%
same,%Inh,MEK6,0%
same,%Inh,MELK; 1 µM,0% and 15%
COc1ccc(NC(=O)c2ccc(-c3cc(-c4nnc(C)o4)ccc3C)cc2)cc1 [GW595885],%Inh,MAP3K3,0%
same,%Inh,MAP3K4,20%
same,%Inh,MAP4K2,0%
same,%Inh,MAP4K3,0%
same,%Inh,MAP4K4,4%
same,%Inh,MAP4K5,0%
same,%Inh,MAPKAPK2,25%
same,%Inh,MAPKAPK5,0%
same,%Inh,MARK1,0%
same,%Inh,MARK2,0%
same,%Inh,MARK3,0%
same,%Inh,MARK4,0%
same,%Inh,MAST1,5%
same,%Inh,MEK1,0%
same,%Inh,MEK2,0%
same,%Inh,MEK3,0%
same,%Inh,MEK4,9%
same,%Inh,MEK5,0%
same,%Inh,MEK6,0%
same,%Inh,MELK,0%
N#Cc1ccc(Oc2ccc(Nc3ncnc4cc[nH]c34)cc2Cl)cc1,%Inh,MAP3K3,27%
same,%Inh,MAP3K4,9%
same,%Inh,MAP4K2,0%
same,%Inh,MAP4K3,24%
same,%Inh,MAP4K4,37%
same,%Inh,MAP4K5,27%
same,%Inh,MAPKAPK2,0%
same,%Inh,MAPKAPK5,21%
same,%Inh,MARK1,3%
same,%Inh,MARK2,0%
same,%Inh,MARK3,0%
same,%Inh,MARK4,0%
same,%Inh,MAST1,38%
same,%Inh,MEK1,22%
same,%Inh,MEK2,39%
same,%Inh,MEK3,37%
same,%Inh,MEK4,0%
same,%Inh,MEK5,44%
same,%Inh,MEK6,19%
same,%Inh,MELK,25%
C[C@H]1CC[C@@H](C(=O)Nc2ccccc2)CN1c1cc(-c2ccc3c(N)n[nH]c3c2)nc(N)n1 [GSK2283293],%Inh,MAP3K3,34%
same,%Inh,MAP3K4,5%
same,%Inh,MAP4K2,0%
same,%Inh,MAP4K3,0%
same,%Inh,MAP4K4,7%
same,%Inh,MAP4K5,0%
same,%Inh,MAPKAPK2,22%
same,%Inh,MAPKAPK5,0%
same,%Inh,MARK1,0%
same,%Inh,MARK2,0%
same,%Inh,MARK3,0%
same,%Inh,MARK4,0%
same,%Inh,MAST1,0%
same,%Inh,MEK1,0%
same,%Inh,MEK2,0%
same,%Inh,MEK3,0%
same,%Inh,MEK4,3%
same,%Inh,MEK5,11%
same,%Inh,MEK6,0%
same,%Inh,MELK,0%
CCCc1ccc(S(=O)(=O)NC2CCN(c3ccnc(Nc4ccc(OC)cc4)n3)C2)cc1 (centres unmarked) [GSK1379737],%Inh,MAP3K3,0%
same,%Inh,MAP3K4,0%
same,%Inh,MAP4K2,0%
same,%Inh,MAP4K3,0%
same,%Inh,MAP4K4,0%
same,%Inh,MAP4K5,0%
same,%Inh,MAPKAPK2,29%
same,%Inh,MAPKAPK5,0%
same,%Inh,MARK1,0%
same,%Inh,MARK2,0%
same,%Inh,MARK3,0%
same,%Inh,MARK4,0%
same,%Inh,MAST1,43%
same,%Inh,MEK1,0%
same,%Inh,MEK2,0%
same,%Inh,MEK3,0%
same,%Inh,MEK4,12%
same,%Inh,MEK5,0%
same,%Inh,MEK6,0%
same,%Inh,MELK,0%
COc1ccc(NC(=O)Nc2ccc(C)c(-c3ccc(C(=O)Nc4ccncc4)cc3)c2)cc1 [GSK1398475],%Inh,MAP3K3,0%
same,%Inh,MAP3K4,0%
same,%Inh,MAP4K2,0%
same,%Inh,MAP4K3,0%
same,%Inh,MAP4K4,0%
same,%Inh,MAP4K5,0%
same,%Inh,MAPKAPK2,6%
same,%Inh,MAPKAPK5,0%
same,%Inh,MARK1,0%
same,%Inh,MARK2,0%
same,%Inh,MARK3,0%
same,%Inh,MARK4,0%
same,%Inh,MAST1,0%
same,%Inh,MEK1,0%
same,%Inh,MEK2,0%
same,%Inh,MEK3,0%
same,%Inh,MEK4,18%
same,%Inh,MEK5,0%
same,%Inh,MEK6,0%
same,%Inh,MELK,6%
COc1cc2ncnc(Nc3ccc(OCc4ccccc4Br)c(Cl)c3)c2cc1OC.Cl [GI261590],%Inh,MAP3K3,0%
same,%Inh,MAP3K4,0%
same,%Inh,MAP4K2,0%
same,%Inh,MAP4K3,11%
same,%Inh,MAP4K4,0%
same,%Inh,MAP4K5,17%
same,%Inh,MAPKAPK2,15%
same,%Inh,MAPKAPK5,0%
same,%Inh,MARK1,29%
same,%Inh,MARK2,0%
same,%Inh,MARK3,1%
same,%Inh,MARK4,11%
same,%Inh,MAST1,0%
same,%Inh,MEK1,19%
same,%Inh,MEK2,13%
same,%Inh,MEK3,0%
same,%Inh,MEK4,0%
same,%Inh,MEK5,98.9%
same,%Inh,MEK6,0%
same,%Inh,MELK,0%
